Compound activity: PubChem BioAssay, National Center for Advancing Translational Sciences (NCATS)
FEN1 inh: qHTS Assay for the Inhibitors of Human Flap endonuclease 1 (FEN1). Recombinant FEN1 flap cleavage, fluorescence, 15 min. Potency, µM (doses to about 114 µM), without a hit: at the top dose activity change, negative = inhibition, hits mostly inhibitors. 390,000 tested, 0.35% active. AID 588795, 2011; further: potency means the concentration at half of the fitted maximal effect; on the % scale 0 is the no-effect control and ±100 the full control effect; nearly all actives have a fitted effect of over 65% in size
Target sequence (P39748 whole entry, looked up): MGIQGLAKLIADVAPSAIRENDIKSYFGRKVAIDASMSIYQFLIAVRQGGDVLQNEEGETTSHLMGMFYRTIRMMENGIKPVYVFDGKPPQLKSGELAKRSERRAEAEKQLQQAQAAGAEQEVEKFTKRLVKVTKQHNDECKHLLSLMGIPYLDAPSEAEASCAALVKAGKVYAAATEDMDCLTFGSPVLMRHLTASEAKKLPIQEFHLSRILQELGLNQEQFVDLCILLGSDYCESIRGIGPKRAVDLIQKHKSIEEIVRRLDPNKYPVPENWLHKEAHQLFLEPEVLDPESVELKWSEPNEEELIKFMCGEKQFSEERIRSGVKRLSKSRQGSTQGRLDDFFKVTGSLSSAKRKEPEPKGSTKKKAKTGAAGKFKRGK
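Potency values derive from four-parameter Hill fits of normalized qHTS data. The reaction used 10 nM FEN1 preincubated 15 min at room temperature with compound, then 50 nM DNA substrate, read at 0 and 15 min.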
PLK1 PBD block: qHTS for Inhibitors of PLK1-PDB (polo-like kinase 1 - polo-box domain): Primary Screen; Plk1 PBD binding of FITC phosphopeptide, fluorescence polarization; Potency, µM, inactives show max response, negative = inhibition, usual class: inhibitors; AID 720504, 2013; 360,000 tested, 2.8% active; further: potency means the concentration at half of the fitted maximal effect; series mostly up to about 57 µM; on the % scale 0 is the no-effect control and ±100 the full control effect; nearly all actives have a fitted effect of over 65% in size
WRN inhibitor: qHTS for Inhibitors of WRN Helicase. Bifunctional 3'-5' exonuclease/ATP-dependent helicase WRN (Homo sapiens), Q14191. WRN helicase unwinding, fluorescent forked duplex, kinetic. Potency, µM (top dose mostly 114 µM), for inactives: top-dose activity change, negative = inhibition, most hits filed as inhibitors. 360,000 tested, 0.46% active. AID 651768, 2012; further: potency means the concentration at half of the fitted maximal effect; on the % scale 0 is the no-effect control and ±100 the full control effect; nearly all actives have a fitted effect of over 55% in size
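WRN at 20 nM final preincubated with compound 15 min at room temperature; reaction started with 100 nM fluorophore/quencher forked duplex oligonucleotide and 2 mM ATP final. Unwinding followed kinetically by red fluorescence (ex 525, em 598 nm).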
TCR activator: Activators of T cell receptors: qHTS campaign. Potency, µM (top dose mostly 9.22 µM), for inactives: at the top dose activation of IL-2 secretion, actives largely listed as activators. 330,000 tested, under 10 active. AID 504894, 2011. primary human leukocytes, anti-CD3, IL-2 HTRF, 48 h; further: % of control where 0% means no effect
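HTRF read-out of IL-2 secretion: europium cryptate donor excited at 320nm, d2 acceptor emission at 665nm. Cells were primary human leukocytes incubated 48 hr with compounds and a-CD3 beads, supplying TCR signal only.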
PI5P4Ka inh: qHTS for Inhibitors of phosphatidylinositol 5-phosphate 4-kinase (PI5P4K) | Phosphatidylinositol 5-phosphate 4-kinase type-2 alpha (Homo sapiens), P48426 | PI5P4Kalpha enzyme, ADP-Glo luminescence, 60 min; hits give low values | max response, % | 330,000 tested, 1.2% active | AID 652105, 2013; active means max response of -50% or lower; inconclusive means between -30% and -50%; inactive means -30% or higher; further: value at the top dose of about 77 µM; on the % scale 0 is the no-effect control and ±100 the full control effect
Target sequence (P48426 whole entry, looked up): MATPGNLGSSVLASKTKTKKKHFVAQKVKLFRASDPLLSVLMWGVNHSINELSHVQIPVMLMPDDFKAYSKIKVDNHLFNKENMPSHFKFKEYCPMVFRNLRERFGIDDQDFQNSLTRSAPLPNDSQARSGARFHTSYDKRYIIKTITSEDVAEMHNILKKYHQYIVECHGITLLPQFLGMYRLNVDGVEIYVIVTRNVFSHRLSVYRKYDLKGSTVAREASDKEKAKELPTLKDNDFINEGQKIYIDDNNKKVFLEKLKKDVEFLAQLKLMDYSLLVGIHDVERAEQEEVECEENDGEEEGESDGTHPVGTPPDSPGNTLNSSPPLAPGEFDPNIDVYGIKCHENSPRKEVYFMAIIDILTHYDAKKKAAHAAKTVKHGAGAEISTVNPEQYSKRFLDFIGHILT
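Single end-point luminescence (ADP-Glo) quantified ADP from PI5P4Kalpha turnover; ATP 5 microM final, 1 h at RT, 0.1% CHAPS and 0.28 mM EGTA in HEPES pH 7.4.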
VDR inhibitor: Inhibitors of the vitamin D receptor (VDR): qHTS | VDR-SRC2-3 peptide fluorescence polarization, 2 h | Vitamin D3 receptor (Homo sapiens), P11473 | AID 504847, 2011 | Potency, µM, for the others: max response, negative = inhibition, hits mostly inhibitors | 400,000 tested, 0.93% active; further: potency means the concentration at half of the fitted maximal effect; on the % scale 0 is the no-effect control and ±100 the full control effect
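Two reagent solutions held at 4 deg C in the dark were dispensed, compounds pinned at 23 nl, and the mixture incubated 2 h at room temperature. Read-out: fluorescence polarization of VDR–SRC2-3 peptide binding.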
TbPYK inh: qHTS of Trypanosoma Brucei Inhibitors: Confirmatory Assay for Cherry-picked Compounds; 890 tested, 67% active; Potency, µM (titrated, usually from 76.9 µM), for the others: top-dose activity change, negative = inhibition, hits mostly inhibitors; shares compounds with PLK1 PBD block; AID 720569, 2013; recombinant TbPYK, Kinase-Glo ATP luminescence; further: potency means the concentration at half of the fitted maximal effect; on the % scale 0 is the no-effect control and ±100 the full control effect; nearly all actives have a fitted effect of over 70% in size
TbPYK orthogonal: qHTS of Trypanosoma Brucei Inhibitors: Orthogonal Assay for Cherry-picked Compounds | 890 tested, 62% active | shares compounds with PLK1 PBD block | AID 720584, 2013 | Potency, µM (series often up to 76.9 µM), inactives show at the top dose activity change, negative = inhibition, actives largely listed as inhibitors | recombinant TbPYK, ADP-Glo luminescence, 60 min; further: potency means the concentration at half of the fitted maximal effect; on the % scale 0 is the no-effect control and ±100 the full control effect; nearly all actives have a fitted effect of over 75% in size
* marks the source's active call; other numbers are inactive results; ? = inconclusive; / = no result shown; [ ] = dose if it differs, or a comment. Most compounds without a hit are left out; they make up all but 3.7% or so of the library. Unless noted, the call rests on the fitted dose curve; in most records, active means well fitted curve in the direction sought with a large enough effect; inconclusive means small, poorly fitted or top-dose-only effect, or another doubt; inactive means no such curve, though single readings can be large; an effect the other way counts as inactive or inconclusive.

SMILES | FEN1 inh | PLK1 PBD block | WRN inhibitor | TCR activator | PI5P4Ka inh | VDR inhibitor | TbPYK inh | TbPYK orthogonal
c1cc2cc(c1)C[n+]1ccc(c3ccccc31)NCc1ccc(cc1)CNc1cc[n+](c3ccccc13)C2 | / | / | / | / | / | -6% | / | /
O=C1NC(=O)N(c2ccccc2)C(=O)/C1=C/c1ccoc1 | ? | 5.3µM* | ? | -2% | ? | -4% | ? | -28%
COc1ccc(S(=O)(=O)N(C)C[C@H]2OCCCC[C@@H](C)Oc3ccc(N(C)C)cc3C(=O)N([C@H](C)CO)C[C@@H]2C)cc1 | / | -13% | -1% | / | -5 | / | 2.5µM* | 6.3µM*
COc1cc(C=C2C(=O)NC(=O)NC2=O)ccc1OCc1ccc([N+](=O)[O-])cc1 | -8% | 6.7µM* | 45µM* | -3% | ? | ? | 13µM* | 28µM*
COc1ccc(N2C(=O)CS(=O)C(c3ccccc3)C2=O)cc1 (centres undefined) | ? | 2.4µM* | -3% | -2% | -20 | 35µM* | 13µM* | 25µM*
O=C(O)CCn1cc(C=C2C(=O)NC(=S)NC2=O)c(-c2cc3ccccc3oc2=O)n1 | ? | 11µM* | ? | -19% | -71* | ? | 5.6µM* | 10µM*
O=C1/C(=C/c2ccc(N(CCCl)CCCl)cc2)Cc2ccccc21 | -16% | / | / | / | / | / | / | /
CC1CC[C@@]2(NC1)OC1CC3C4CC[C@@H]5CC(O)CC[C@@]5(C)C4CC[C@]3(C)C1C2C (some centres undefined) | / | / | / | / | / | -10% | / | /
CN[C@@H](C)[C@H]1CC[C@@H](N)[C@@H](O[C@@H]2[C@@H](O)[C@@H](O[C@H]3OC[C@@](C)(O)[C@@H](NC)[C@@H]3O)[C@H](N)C[C@@H]2N)O1 (tested in a mixture with another compound) | / | / | / | / | / | 4% | / | /
CC1CC(OP(O)(=S)c2ccc(N(C)C)cc2NC(=O)c2cccs2)CC(C)(C)C1 (centres undefined) | 4% | 6µM* | 5% | 1% | -18 | 45µM* | 28µM* | 28µM*
C=CC[C@]1(O)CCC2C3CCC4=CCCCC4C3CCC21C (some centres undefined) | / | / | / | / | / | -11% | / | /
CC(C)C[C@H](NC(=O)[C@H](CC(C)C)NC(=O)[C@H](Cc1ccccc1)NC(=O)[C@@H](N)Cc1ccc(O)cc1)C(=O)N[C@@H](CCCN=C(N)N)C(=O)N[C@@H](CC(N)=O)C(=O)N1CCC[C@H]1C(=O)O | / | / | / | / | / | 0% | / | /
O=C1NC(=S)NC(=O)C1C/C=C/c1ccccc1 | 5% | 11µM* | -25% | -1% | / | 79µM* | 8.9µM* | 11µM*
O=C1NC(=O)C(=Cc2ccc(N3CCN(C(=O)c4ccccc4)CC3)c([N+](=O)[O-])c2)C(=O)N1 | -24% | 6.7µM* | ? | 1% | -62* | 50µM* | 32µM* | 35µM*
CC1=NNC(=O)C1Br (centres undefined) | -1% | 9.5µM* | 28µM* | -7% | -14 | ? | 3.2µM* | 5µM*
Cc1nn(Cc2ccccc2)c(C)c1C=C1C(=O)NC(=O)NC1=O | -3% | 9.5µM* | -32% | 11%[46.1 µM] | -28 | -26% | 18µM* | 32µM*
CC(=O)CC(c1ccccc1)c1c(O)c2cc(O)ccc2oc1=O (centres undefined) | / | / | / | / | / | -3% | / | /
O=C1NC(=O)N(c2ccccc2)C(=O)/C1=C/c1coc2ccc(O)cc2c1=O | -2% | 12µM* | ? | 7% | -66* | 50µM* | 22µM* | ?
Cn1c(O)c(/C=C2\C=c3ccccc3=NC2=O)c(=O)n(C)c1=O | 0% | ? | 5% | -5% | -8 | 79µM* | ? | 16%
CN1CCc2cc3c(c4c2[C@H]1Cc1ccccc1-4)OCO3 | / | / | / | / | / | 1% | / | /
CC1Cc2ccccc2CN1 (centres undefined) | -2% | / | / | / | / | / | / | /
CC(C)OC(=O)C(O)(c1ccc(Cl)cc1)c1ccc(Cl)cc1 | / | / | / | / | / | -2% | / | /
COc1ccc(C(=O)O)cc1OC | 0% | 0% | 0% | 1% | 9 | 4% | / | /
Cc1ccc(OCCOc2cccc(C=C3C(=O)NC(=O)NC3=O)c2)cc1 | -18% | 2.7µM* | -33% | 0% | -78* | 40µM* | ? | ?
CC(C)[C@H](NC(=O)[C@H](CCC(=O)O)NC(=O)[C@H](Cc1ccccc1)NC(=O)[C@@H](C)NC(=O)[C@@H](N)Cc1ccc(O)cc1)C(=O)N[C@H](C(=O)NCC(N)=O)C(C)C | / | / | / | / | / | 7% | / | /
SMILES | FEN1 inh | PLK1 PBD block | WRN inhibitor | TCR activator | PI5P4Ka inh | VDR inhibitor | TbPYK inh | TbPYK orthogonal
CCOC(=O)N1CC(C)N(/[N+]([O-])=N/Oc2ccc([N+](=O)[O-])cc2[N+](=O)[O-])CC1C (centres undefined) | 2% | / | / | / | / | ? | / | /
c1cc(CN2CCC3(CCNCC3)CC2)ccn1 | / | / | / | / | / | 3% | / | /
Cc1cccc2c1=NC(=O)/C(=C/c1c(O)[nH]c(=O)[nH]c1=O)C=2 | -11% | 7.5µM* | 50µM* | -2%[46.1 µM] | -54* | ? | 25µM* | ?
Cc1ccc(-n2c(O)c(/C=N/c3ncc(Br)cc3Br)c(=O)[nH]c2=O)cc1 | 7% | -12% | 0% | -55% | 0 | 2% | / | /
CC[C@@]1(O)C(=O)OCc2c1cc1n(c2=O)Cc2cc3c(O)cccc3nc2-1 | / | / | / | / | / | 10% | / | /
O=C1NC(=O)N(c2ccccc2F)C(=O)/C1=C/c1ccc(Sc2nc3ccccc3[nH]2)o1 | ? | ? | 22µM* | -4% | -86* | ? | 14µM* | 16µM*
O=C1NC(=O)N(c2ccc(Cl)cc2)C(=O)/C1=C/c1coc2ccc(O)cc2c1=O | -19% | 7.5µM* | ? | -2% | -58* | ? | ? | ?
O=C1NC(=O)N(c2ccc(F)cc2)C(=O)/C1=C/c1ccc(N2CCOCC2)cc1 | 1% | 12µM* | -33% | 3% | -20 | -25% | ? | ?
C=CCN1C(=O)NC(=O)/C(=C\c2ccc(-c3ccccc3[N+](=O)[O-])o2)C1=O | ? | 1.5µM* | ? | 1% | -53* | 18µM* | 10µM* | 25µM*
CCn1cc(C=C2C(=O)N(C)C(=O)N(C)C2=O)c2ccccc21 | 3% | -11% | 7% | -2% | 0 | 4% | / | /
